About 83,000 compounds went through this panel and 20% of them were active in at least one assay; those are over-represented in the sample as a whole.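 Each cell line was grown in a 96-well plate and treated with one concentration of compound for 48 hours. Values below 10 were considered active.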 Calls of active or inactive are those of the source.
Key:
Assay in all cases: NCI-60 one-dose screen, 48 h (100 = growth as untreated, 0 = no growth, -100 = all killed)
Conditions in all cases: 10 µM unless noted
[1] = tested on: NCI-H23 lung
[2] = tested on: NCI-H322M lung
[3] = tested on: HOP-62 NSCLC
[4] = tested on: NCI-H460 lung
[5] = tested on: HOP-92 NSCLC
[6] = tested on: NCI-H522 lung
[7] = tested on: 786-0 renal
[8] = tested on: COLO 205 colon
[9] = tested on: DU-145 prostate
[10] = tested on: K-562 leukemia
[11] = tested on: MALME-3M melanoma
[12] = tested on: MDA-MB-231 breast
[13] = tested on: RXF 393 renal
[14] = tested on: SF-268 CNS
[15] = tested on: SF-295 CNS
[16] = tested on: SF-539 CNS
[17] = tested on: UACC-257 melanoma
[18] = tested on: M14 melanoma
[19] = tested on: HCT-15 colon
[20] = tested on: A549/ATCC NSCLC

Measured: growth

COc1cccc(-c2nn(C)c3sc(C(=O)NCCN4CCN(c5ccccc5F)CC4)cc23)c1
inactive: [1] 91.2% | [2] 87.3% | [3] 81.4% | [4] 57.6% | [5] 14.9% | [6] 60.9% | [7] 57.6% | [9] 89.4% | [12] 30.8% | [13] 41.3% | [14] 76.9% | [16] 56.4% | [19] 29.3%
active: [8] -78.4% | [10] -35.5% | [11] -87% | [15] -55.6% | [17] -67.3% | [18] -90.1%

COc1cc(/C=C2\CCC/C(=C\c3cc(CN4CCCCC4)c(O)c(OC)c3)C2=O)cc(CN2CCCCC2)c1O
inactive: [1] 74.6% | [2] 85.9% | [3] 88.1% | [4] 72.7% | [5] 47% | [6] 87% | [7] 72.4% | [8] 88.4% | [9] 83.1% | [10] 38.8% | [11] 90.3% | [12] 69.3% | [13] 61.7% | [14] 73.5% | [15] 96.8% | [16] 73% | [17] 95.4% | [18] 99% | [19] 52.3%

COc1c2ccoc2c(/C=C/C=O)c2oc(-c3ccccc3)cc(=O)c12
active: [19] 3.15%
inactive: [1] 50.4% | [2] 87.7% | [3] 59.7% | [4] 89.4% | [5] 105% | [6] 67.9% | [7] 94.4% | [8] 116% | [9] 63.1% | [10] 24.1% | [11] 98% | [12] 66.3% | [13] 79% | [14] 39.8% | [15] 51.3% | [16] 38.3% | [17] 108% | [18] 70.8%

Cc1cc2c(c(C)c1Cl)C(=O)/C(=C/c1ccco1)O2
inactive: [1] 87.9% | [2] 99.2% | [3] 96.7% | [4] 94.7% | [5] 129% | [6] 85.3% | [7] 105% | [8] 113% | [9] 103% | [10] 98.5% | [11] 102% | [12] 82.3% | [13] 124% | [14] 109% | [15] 109% | [16] 101% | [17] 97.4% | [18] 93.2% | [19] 70.8%

COc1ccc(/C=C/C(=O)c2c(C)nc3ccccc3c2/C=C/c2ccccc2)cc1O
inactive: [1] 50.6% | [2] 42.3% | [3] 88.6% | [4] 22.8% | [5] 65.6% | [6] 14.9% | [7] 99.4% | [8] 109% | [9] 45.7% | [10] 20.9% | [11] 86.3% | [12] 52.7% | [13] 64.1% | [14] 57.7% | [15] 90.8% | [16] 81.7% | [17] 68.7% | [18] 15.9% | [19] 39.1%

O=c1oc2ccc(Br)cc2c(=O)n1-c1ccc(Br)cc1F
inactive: [20] 13% | [9] 13.8% | [14] 12%
active: [1] -38.4% | [2] 2.56% | [3] -4.63% | [4] 1.55% | [5] -13.7% | [6] 6.36% | [7] 1.72% | [10] 8.3% | [11] -28.4% | [12] -27.2% | [13] -11.5% | [15] -73.6% | [16] -3.2% | [17] -15.1% | [18] -12.4% | [19] 2.53%

CCCCCCCCCCCCCCn1cc(C2=C(c3coc4ccc(OC)cc34)C(=O)NC2=O)c2ccccc21
inactive: [1] 96% | [2] 99.7% | [3] 103% | [4] 98.5% | [5] 107% | [6] 90.3% | [20] 96.6% | [7] 97.6% | [9] 102% | [10] 121% | [11] 107% | [12] 111% | [13] 108% | [14] 98.8% | [15] 97.2% | [16] 103% | [17] 96.8% | [18] 98.7% | [19] 88.1%

Cc1cccc2c(=O)c3c(sc12)c(NCCN)nc1ccccc13
active: [1] -13.2% | [2] -38.3% | [3] -64.6% | [4] -75.3% | [6] -56.3% | [20] -75.2% | [7] -37.4% | [9] -87.9% | [10] -45.2% | [11] -74.2% | [12] -75.6% | [14] 6.22% | [15] -75.3% | [16] -85.7% | [17] -17.6% | [18] -75.7% | [19] -79.9%
inactive: [5] 27.7% | [13] 34.1%

Cc1ccc2sc3c(NCCCNCCO)nc4ccccc4c3c(=O)c2c1
inactive: [1] 75.2% | [2] 73.1% | [3] 50.9% | [5] 35.3% | [6] 27.2% | [7] 54% | [11] 85% | [12] 23.8% | [13] 44.5% | [14] 47.7% | [15] 84.2% | [16] 78.6% | [17] 72.7%
active: [4] -81.6% | [20] 0.19% | [9] 4.48% | [10] -48.5% | [18] -44.3% | [19] -8.68%

CC(=O)c1ccc(NC(=O)Nc2ccc(S(=O)(=O)Nc3ccc(Cl)nn3)cc2)cc1
inactive: [1] 96.4% | [2] 95.8% | [3] 95.9% | [4] 109% | [5] 106% | [6] 96.9% | [20] 103% | [7] 108% | [9] 110% | [10] 103% | [11] 100% | [12] 96.7% | [13] 117% | [14] 99.2% | [15] 103% | [16] 97.6% | [17] 99.4% | [18] 111% | [19] 107%
